Our source for the z-score values is PubChem BioAssay AID1508600 (Functional Genomics Laboratory (NCATS/FGL), 2020).

Out of some 53,000 sequences screened, about 3,700 (7%) were called active. This is one part of a sample in which actives are shown more often than they occur. Values without a mark were called inactive.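 Rule for the calls: active = gene knockdowns whose robust z-score for IL-1 alpha signal is at least 2 or at most -2, so actives lie on both sides; inactive = the rest.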

The nature of the assay: Components of the Cytosolic LPS Sensing Pathway: Gene Identification via Genome-wide siRNA Screen.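 Note: robust z of the log signal after scaling to non-targeting control siRNA wells of the plate.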 Conditions: RAW264.7 macrophages, IL-1a HTRF, actives lie on both sides, screened at 100 nM (by protocol), cells primed 5 h with Pam3CSK4 first. In outline:
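RAW264.7; siRNA 100 nM final, RNAiMAX, 48h 37 degrees C; Pam3CSK4 5 h; LipidA + TransIT-TKO 24 h; IL-1a HTRF; CellTiter-Glo viability; robust z vs negative-control median.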
In general terms: TR-FRET usually uses a lanthanide donor and a delayed reading to cut background.
With GCACUGGAAUCAAACCAUCTT against Ppp2r5b, the z-score was 0.444.
In the case of CGACUCCCACCUUUAGGAGTT against Nkx2-5, the z-score is 2.5 (active).
Regarding GCUGUUACUCUUAAACAAATT against Pdhx, the z-score is 0.254.
As for GGCAUUUACUUACUGUUCATT against Slc39a10, the z-score is -0.331.
As for GCAAAACUGUGUCAGUAUCTT against Slco5a1, the z-score is 0.901.
On to GAAGGUGAAGUGCAGGAAGTT against Fxyd7, for which the z-score is -0.081.
Regarding UAUUGUCACCGUCUUAGGCTT against Olfr1028, the z-score was -2.84 (active).
Under GCAACUAUACUGGACAAUUTT against Olfr328 stands -1.19; under CCUAGUUUGGUGAUGAUGUTT against Atg10, -0.262; under GGGUCUCUAAGUGCUCCGUTT against Sfxn2, 0.433.
With CCAGAUUCCUCUUGGCCGATT against Spryd7, the z-score is 0.36.
In the case of GGUCAAAGUCUAGGAGUUUTT against Spp1 it was 2.56 (active); in that of CCUCUAGACCGAAUGAAAATT against Zfyve16, 0.472; in that of CCCAAUGAUCCUAACCAUUTT against Zfp459, -1.08.
UUUACUCUCAUGGUAACCUTT against Olfr798: the z-score was -0.386.
Under GCAUUUCAGCAGAACAAUATT against Phldb1 stands 0.5; under GGCUGUUAUACACUAUCUGTT against Tirap, -2.71 (active); under GGAACUUGAGGUUUUCUGGTT against Spag17, -1.89.
In the case of GGACAAUAGAUGUGUUUGATT against Ddb2 it was 1.57.
As to GCUUUCUGAAGUAGCAAAGTT against Nit2, the z-score is 0.42.
Under GGUCAGAGGUCGACCUAUUTT against Oas1h stands -2.18 (active); under CCAGUGCGUCACUCAGUAATT against Ssmem1, -1.11.
For CCUUAGGUACUCUAAGGAATT against D1Pas1, the z-score is -0.109.
Consider GGCUUUGUUAGUCUAUGACTT against Dzip1l, for which the z-score was -0.552.
Under GGAGGACAACAGCAAAACATT against Atoh1 stands -1.01; under GGAGAAUUAACUGUUCCUCTT against Kcnmb2, 2.23 (active); under GGACAUUCUCAAAUCUUGATT against Praf2, 0.244.
In the case of GCACGAGAGUCUGAAGGAUTT against Mns1 it was -0.2.
Take GGCAAAAUCCCAUACGAAATT against Itk: the z-score was 0.0298.
Regarding CCUCUGCUUUGUUACUUCCTT against Olfr1431, the z-score was -0.287.
In the case of CCUCUAUUCUCCGUCUAUGTT against Fars2 it was 2.45 (active); in that of UUUAAGGAUCUCGUGCGAATT against Olfr809, -0.12; in that of GCUUUAGGAAAUUUUGUGUTT against Ska3, -1.05.
On to GGAGCUGUUUUCUGUGAAGTT against Mrps2, for which the z-score is 0.0283.
With GGACAAAUGACUGGUACCCTT against Gorasp2, the z-score is -0.314.
Under GGAGCAGACGAUAUGCAGATT against Copb2 stands 0.559; under GGACACGUUUCUGUGUUGUTT against Tspan32, 0.304; under AAACAGUCAUUUCCUAUAGTT against Olfr1502, -2.04 (active).
Regarding GCCUAACUAUGAAACUUCGTT against Ppp1r11, the z-score was 0.754.
In the case of GGGUGACAGGGCAUGAGAATT against Macroh2a3 it was 0.611; in that of CGGUAUCUUGGUCAACCUGTT against Naaa, 0.955; in that of GGUUCUUUUCAGCUCAUUATT against Toporsl, -0.0962.
In the case of GGCAUAGCUGGUCUGAAGATT against Slc3a2 it was 2.06 (active).
In the case of CGAACACUCGUUAAAGAAATT against Krt23, the z-score is 0.247.
Under CGUCUGUCAGAAACUACACTT against Atrnl1 stands 0.864; under GGAAUUCCGAAUAUUCCAGTT against Tsen2, 1.51; under CCUAAUUGAAAUCAGCAGUTT against Hip1r, 1.14.
As to GCUGCUGUGACUUAGAUAATT against Cds2, the z-score was -0.668.
Consider GCUGAAGAGGCGCAUACAUTT against 2610318N02Rik, for which the z-score was 3.07 (active).
Under GGACAUUGACACUACUCCATT against Cyp2c55 stands -0.519; under GCCGAUGAUACCAAACCGATT against Oser1, 0.151; under GGCAACAGUGAAAGAUGAATT against Acnat2, 0.0608.
Under GGAGGAACAUAUGCUCAGATT against Lce1e stands -2.99 (active).
Turning to CGAUAAACUGGAUACCACUTT against Sntn, the z-score is 0.437.
GCUCGCCUGCAUUUCAUCATT against Pank4: the z-score was 3.3 (active).
Under GGCCACAAUGGAUCAGAUGTT against Gldn stands 1.53; under GGCAAAAUCGUGAAAAUUCTT against Vwf, -0.144.
Consider GGCUUCAAACACUUCCUUGTT against Sh2d4b, for which the z-score is 0.818.
As to GGUCCAGAUCCACCAGAUUTT against Banp, the z-score was 1.11.
Turning to CCCAACAACCAACUAUUUUTT against Kcna1, the z-score is 3.36 (active).
Turning to GGUAAGUGGAGGUAUUCUUTT against Egln1, the z-score was 2.28 (active).
On to GGCCAUCGCACUUAAACUUTT against 1700123K08Rik, for which the z-score is -0.578.
Under GUCCCACACUGAUAAGAUUTT against Lcorl stands -0.602.
In the case of CGACAAGCUGUACCUCUACTT against Rfx5 it was 3.41 (active).
Take GGUGAUGUUCUAACCCUGCTT against Trex1: the z-score was -0.0124.
In the case of GGAGAAAGACAUCAGAAAGTT against Rdh16f2 it was 0.942; in that of GGGAUGGAGAAUCAAGAUATT against Tmem117, -1.9; in that of CCCACUUGUCUACAGCCUATT against Olfr1505, -2.65 (active).
In the case of GGACUCAAGACACCAGUUGTT against Rufy3 it was -0.318; in that of GGACUCAAAUGUGAUGCAUTT against Prkcq, -0.718.
Under GGAGUGUGAGGUCCUCUCUTT against Sdsl stands 1.85.
GGCCAUUCAGAAGAUGCAGTT against Snapc2: the z-score is -0.852.
In the case of GUGCCUUUGUGGUCUUCCUTT against Tmem179 it was -1.16; in that of “GCCUCAUUAUGAGUUGGCATT against Olfr1419”, -2.51 (active); in that of CCCGUUGCUUUAGAGCUCUTT against Dph2, 0.912.
Under CCCUGCUGUCGUUUUGACUTT against Senp3 stands -0.122; under CCCUAUCUUCAGGCCAUUGTT against Gm10283, -1.97; under GUUCCCUACAAGUUCUUCCTT against Phox2a, 1.54.
Under GCAGAUGAUACCUGGGCAATT against Mtmr14 stands 2.68 (active); under GGAAAGUUAAUGCACAUUUTT against Hmg20a, -1.68; under GGCACUCUCAGCUUUUGACTT against Olfr2, -2.43 (active).
On to GGAACUCUGUAGACAGAAUTT against Lpin1, for which the z-score is 0.705.
GCUACAUCGCUCUUAUAGCTT against Foxl1: the z-score was 0.0236.
Consider GGUGUAUUUUUUCACUGUUTT against Olfr339, for which the z-score was -1.52.
In the case of CCUUGCUCUUUCCAGCUCUTT against Olfr704 it was 0.332.
In the case of CCACCCUGAUUUAAGAAGGTT against Ndufs3, the z-score is 2.53 (active).
In the case of GGAAAUUGUCAGGUCCUACTT against Rad50 it was 2.94 (active); in that of CGAGCAUGCUGAAAAGACCTT against Steap1, -0.826.
As to GAAAGAAACGGCAGAUUGCTT against Vmn2r122, the z-score was 0.133.
In the case of GGACAAAUGGGUAUUAUCUTT against Phxr4 it was -1.01; in that of GCCUCUCAUUAGCAGUCAATT against Fbxl15, -1.92; in that of GCAGAUUGUGCAGCUAGCATT against Pax4, 0.452.
In the case of GGAACUGGAGAUGCACAGCTT against Mtcl1 it was 1.2.
Under GCCUUUUGAUGCUUCCUCUTT against Rusf1 stands -0.696; under GGUGGUUCUCAGCUGUGUATT against Arhgef18, -1.08; under GGAGCCAAGUGUGAUUACATT against Pias3, 6.29 (active).
Regarding GCACAACAUCCCAGAUAAATT against Ankrd55, the z-score was 0.338.
Under GGUUGUUAGGAAUCGAUCCTT against Rps26 stands 0.964; under GCAAUAGAAUCACAUAGGATT against Glyctk, 1.35; under CCUCUGAGUGGAACACCUATT against Sfr1, -3.54 (active).
Under GGGUUGUUUGCUGGUUUGUTT against Tmbim4 stands 0.885; under GGACUCAGAAGUGAACAUATT against Spata7, -0.916.
Under GGAGUUUCUGGAAUGCAGGTT against Sec22c stands 0.741.
As to GGAGAUCUUAGCAAAGUAUTT against Degs1, the z-score is 2.41 (active).
For CCAGUUAAGCCAAACUAUGTT against Wdr5, the z-score was -2.21 (active).
GGGAUACUUUUUAUUCAGGTT against Nmu: the z-score is -0.0461.
Consider GCUAUAGGGACCUCUGUCATT against Cdh5, for which the z-score is -2.72 (active).
In the case of GGUAGCAUUAUUUGUCCUATT against Pcdh15 it was 0.675.
